Screening data from PubChem.
Only some compounds are listed: those with a hit (about 3.8% of all), similar ones and a draw of the others.
HT1080NT lethal: kills 2HG-producing HT-1080-NT fibrosarcoma cells; HT-1080-NT fibrosarcoma viability, CellTiter-Glo ATP luminescence, 48 h; Potency, µM (top dose mostly 46.1 µM), inactives show at the highest dose activity, negative = less viability, hits mostly cytotoxic; hit rate 1.6% among 360,000; AID 686970;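 further: NT is the 2HG producing partner of a matched IDH1 knockdown line; 0% = DMSO-treated cells and -100% = media-only wells without cells; nearly all actives have a fitted effect of over 55% in size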
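Viability by CellTiter-Glo luminescence after 48 h compound exposure at 37C of HT-1080-NT cells (750/well, RPMI, 5% FBS). % activity scaled between DMSO wells and medium-only wells, then curve-fitted and categorized by curve class.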
TGFb inhibitor: blocks TGF-b signaling. HepG2 CAGA-GFP TGF-b/SMAD3 reporter, GFP fluorescence, 18 h; TGF-beta stimulated, 500 pg/mL final. hit rate 1.2% among 410,000. AID 588855. Potency, µM (highest dose often 46.1 µM), for inactives: at the highest dose activity, negative = inhibition, actives largely listed as inhibitors; further: on the % scale 0 is the no-effect control and ±100 the full control effect; nearly all actives have a fitted effect of over 65% in size
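Read-out: total well GFP (ex488/em500-530) summed from mean per-cell fluorescence. Cells: HEPG2 CAGA-GFP, 1% FBS DMEM, 18 h at 37 degrees C with 500 pg/mL final TGF-beta. Unstimulated wells served as the full-inhibition control; stimulated DMSO wells = 0%.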
HT1080 IDH1KD tx: HT-1080 IDH1 knockdown cell toxicity (counter line) | Potency, µM (titrated, usually from 46.1 µM), without a hit: top-dose activity, negative = toxicity, hits mostly cytotoxic | HT-1080 IDH1 knockdown viability, ATP luminescence, 48 h | hit rate 2% among 360,000 | AID 686971;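 further: 0% = DMSO wells and -100% = cell-free medium wells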
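% activity derives from luminescence (CellTiter-Glo), normalised to DMSO and no-cell wells. HT-1080-IDH1KD cells, 750/well, had 48 h compound exposure at 37 °C.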
ATXN2 expr inh: reduces ATXN2 reporter expression in HEK-293 cells. Potency, µM (series often up to 57 µM), inactives show at the top dose activity change, negative = inhibition, most hits filed as inhibitors. HEK-293 ATXN2-luciferase reporter, luminescence, 24 h. hit rate 0.72% among 360,000; further: on the % scale 0 is the no-effect control and ±100 the full control effect; nearly all actives have a fitted effect of over 55% in size
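qHTS (up to 57 uM final) was run with 24 h compound exposure of reporter cells at 37 °C. Each well was multiplexed: SteadyGlo luminescence measured ATXN2-luciferase expression after a fluorogenic Gly-Phe-AFC viability readout (25 uM final).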
HepG2 tox: kills HepG2 cells in TGF-b inhibitor counter-screen; Potency, µM (series often up to 46.1 µM), without a hit: at the top dose activity change, negative = cytotoxicity, actives largely listed as cytotoxic; HepG2 CAGA-GFP viability, ATP luminescence, 18 h; hit rate 0.76% among 410,000
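HepG2 CAGA-GFP cells (1000/well, DMEM with 1% FBS) received compound, then TGF-beta at 500 pg/mL final, and were incubated 18 hours at 37 degrees C. Viability was read by CellTiter-Glo luminescence. Media-only wells were set as complete cell-killing and DMSO as no toxicity.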
ATXN viability: reduces viability in counter-screen for ATXN expression inhibitors; Potency, µM (series often up to 56.7 µM), most hits filed as cytotoxic; S2 cells (HEK-293 line with an ATXN2-luciferase reporter) viability, CellTiter-Fluor protease fluorescence, 24 h; hit rate 0.49% among 400,000; AID 651635; further: nearly all actives have a fitted effect of over 40% in size
* = called active by the depositor; i = inactive; ? = inconclusive; nt = no result given; [ ] = another dose, or the depositor's remark. The call rests on the fitted dose curve; in most records, active means well fitted curve in the direction sought with a large enough effect; inconclusive means small, poorly fitted or top-dose-only effect, or another doubt; inactive means no such curve, though single readings can be large; an effect the other way counts as inactive or inconclusive. Potency means the concentration at half of the fitted maximal effect.

SMILES	HT1080NT lethal	TGFb inhibitor	HT1080 IDH1KD tx	ATXN2 expr inh	HepG2 tox	ATXN viability
Cc1ccc(S(=O)(=O)Nc2ccc3c(c2)C(=O)N([C@H](C)CO)C[C@H](C)[C@@H](CN(C)Cc2ccccc2)O3)cc1	-3.2%	-1.0%	1.7%	1.6%	-18.9%	i
O=S(=O)(O)c1c(NS(=O)(=O)c2ccccc2)ccc2ccccc12	nt	-1.8%	nt	nt	5.3%	nt
Cc1cc(NC(=O)COC(=O)c2ccc(OC(F)(F)F)cc2)no1	10.5%	-24.9%	11.2%	9.8%	12.2%	i
O=C(CCn1c(=O)c2cccn2c2cccnc21)N1CCN(c2cccc(C(F)(F)F)c2)CC1	nt	11.2µM*	nt	nt	-41.9%	nt
NC(=S)NNc1ccnc2cc(Cl)ccc12	5.3%	-2.7%	22.2%	-14.5%	2.0%	i
COc1cc(Nc2c3ccccc3nc3ccccc23)cc(OC)c1OC	10.3µM*	?	?	?	-76.3%	17.8µM*
COc1cc(-c2noc(C)c2C#Cc2ccc(N)cc2)cc(OC)c1OC	0.82µM*	10µM*	0.651µM*	1.0%	-0.3%	?
O=C(c1ccco1)N1CCNCC1	nt	nt	nt	-0.7%	nt	i
O=C1/C(=C\c2ccc3ccccc3c2)CCCc2ccccc21	?	0.0%	13µM*	17.9%	-17.4%	i
CCn1c(C(=O)N2CCC(C(=O)N3CCN(c4cc(C)ccc4C)CC3)CC2)cc2sccc21	nt	?	nt	nt	-21.2%	nt
C(=N\N=C\c1ccccn1)/c1ccccn1	29.3%	-14.8%	18.5%	-7.3%	-17.2%	i
CC(=O)NC(c1ccc2ccccc2c1)c1ccc2cccnc2c1O (stereo not drawn)	?	?	?	2.82µM*	-10.7%	i
CCOC(=O)N1CCC(NC(=O)c2ccc3c(c2)N=C(C)c2c(C)ccc(C)c2S3)CC1	2.06µM*	?	2.31µM*	nt	-21.1%	?
COc1ccc(-c2noc(N3CCC(C(=O)N4CCN(c5cccc(OC)c5)CC4)CC3)n2)cc1	nt	-2.3%	nt	nt	0.7%	nt
COc1cc(OC)c(OC)cc1CN1CCCC(c2nc(C)ncc2-c2ccc(F)cc2)C1 (stereo not drawn)	nt	nt	nt	nt	nt	i
CCCS(=O)(=O)c1c(S(=O)(=O)CCC)c2c(C)cccn2c1C(=O)N/N=C/c1cc(O)cc(O)c1	?	-15.4%	7.31µM*	7.94µM*	-11.6%	i
CCC1=Nc2cc(C(=O)NCCCOC)ccc2Sc2ccccc21	0.651µM*	0.0%	1.03µM*	3.4%	9.6%	?
OC[C@H]1O[C@@H](Oc2ccc(O)cc2)[C@H](O)[C@@H](O)[C@H]1O	nt	nt	nt	9.2%	nt	nt
COc1ccc(-c2onc(C)c2C)cc1S(=O)(=O)N(C)Cc1ccco1	nt	?	nt	nt	-2.4%	nt
O=C1/C(=N\S(=O)(=O)c2cccs2)C([n+]2ccc(CCCc3ccccc3)cc2)=C([O-])c2ccccc21	-27.6%	15.8µM*	?	-18.8%	-104.8%	i
O=[N+]([O-])c1ccc(C=CC=Cc2ccccc2)cc1	10.9%	-16.9%	15.2%	nt	-42.8%	i
CCc1ccccc1NC(=O)c1ccc(CN2CCC(Cc3ccccc3)CC2)cc1	20.6µM*	?	?	-22.0%	-59.9%	i
COc1ccc(-c2sc3ccc(N4CCOCC4)cc3c2C#CCO)cc1	-18.2%	?	?	28.2µM*	-46.7%	?
CCOC(=O)C1=C(N)Oc2cc(O)ccc2C1c1ccccc1 (stereo not drawn)	?	?	?	nt	-41.8%	?
COC(=O)[C@@H]1C[C@@H](NC(=O)c2ccc(C(F)(F)F)cc2)CN1Cc1cccc(O)c1	nt	nt	nt	nt	nt	i
SMILES	HT1080NT lethal	TGFb inhibitor	HT1080 IDH1KD tx	ATXN2 expr inh	HepG2 tox	ATXN viability
COc1ccc(-n2c(CCNC(=O)c3ccc(-c4cccc(F)c4)cc3)nnc2SC)cc1	nt	nt	nt	nt	nt	i
Nc1ncc(-c2ccccc2)c(-c2ccc(OCc3ccccc3)cc2O)n1	?	?	?	-7.0%	17.8µM*	i
O=C(NN=Cc1cc([N+](=O)[O-])ccc1O)c1cccc2ccccc12	?	?	6.51µM*	?	-35.1%	nt
CCN(CC)CCCN(C(=O)c1ccco1)c1nc(-c2ccc(Cl)cc2)cs1	23.1µM*	?	14.6µM*	0.0%	-65.5%	i
CC(=O)c1ccc(OCC(=O)Nc2cccc(S(=O)(=O)N3CCCC3)c2)cc1	16.4µM*	-6.0%	-17.0%	-7.1%	-5.7%	i
COC(=O)c1ccc(COc2ccccc2/C=C(\C#N)C(=O)Nc2ccccc2C)cc1	7.9%	3.9%	1.7%	-5.1%	-8.3%	?
CCOC(=O)C1(CCOc2ccccc2)CCN(Cc2ccc(OC)c(COC)c2)CC1	?	?	13µM*	-23.2%	-34.5%	i
COc1ccc(-c2sc3ccc(N4CCOCC4)cc3c2C#CC2(O)CCCCC2)cc1	20.6µM*	?	?	6.5%	-30.6%	?
COc1cc(C)c(CN2C[C@H](Sc3ccccn3)C[C@H]2C(=O)N(C)C)cc1C	nt	nt	nt	nt	nt	i
COc1ccc(NC(=O)c2sccc2SCc2cccc(C(F)(F)F)c2)cc1	?	?	8.91µM*	5.3%	-29.1%	i
CCOCCn1ccc2c(OCC(=O)Nc3ccc(OC(F)(F)F)cc3)cccc2c1=O	nt	-12.5%	nt	-3.5%	-30.0%	i
CC(C)=CCC/C(C)=C/CNC(=O)C[C@H]1C[C@H](C(=O)N2CCOCC2)[C@@]2(C)c3[nH]c4cc(CCC(=O)N(C)C)ccc4c3CCN2C1=O	-10.6%	?	-7.6%	?	-21.6%	?
CN(C)CC/C=C1/c2ccc(F)cc2Sc2ccc(Cl)cc21	20.6µM*	?	18.4µM*	?	15.8µM*	?
Nc1ccc(C(=O)OCC(O)CO)cc1 (stereo not drawn)	nt	nt	nt	-1.1%	nt	i
CCC(C)NCCOc1ccc(C(C)(C)c2ccccc2)cc1 (stereo not drawn)	18.4µM*	-3.4%	?	-31.0%	-19.9%	?
Cc1cc(N/N=C/c2ccccc2)nc(NCc2ccccc2)n1	-19.9%	?	-4.5%	22.0%	-20.0%	i
N#Cc1cccnc1N1CCN(C(=O)c2cccc3c2C(=O)c2ccc(Cl)cc2S3(=O)=O)CC1	?	2.9%	-23.8%	?	-1.7%	20µM*
O=S(=O)(c1ccc(Cl)c(Cl)c1)c1snnc1-c1ccccc1	16.4µM*	?	8.2µM*	28.2µM*	15.8µM*	12.6µM*
